Data published in the supplement of paper PMC10849652.
About 8,800 targets were measured; listed, in parts, are those with a hit and a random draw of the rest. About 0.5% of all pairs of compound and target were hits.

Legend:
Experiment in all cases: log2 fold change, soluble protein after heating vs DMSO (PISA); higher = thermal stabilisation; K562 lysate, 10 uM; active = over 0.2 and 3.5 SD of the protein, either way, in both replicates (recomputed)
alvocidib = compound: CN1CC[C@H](c2c(O)cc(O)c3c(=O)cc(-c4ccccc4Cl)oc23)[C@H](O)C1 [alvocidib]
Outline: (§1)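 K562 pellets were dounce-homogenised in PBS pH 7.4 containing 1 mM MgCl2, and the crude extract, at 1 mg/mL protein, was exposed to 10 μM compound for 30 min. Aliquots were heated for 3 min across 48°C-58°C, pooled, brought to 0.5% NP-40 at 4°C and spun at 21,000xg for 90 min, with the supernatant taken as soluble protein. TMTpro 16plex LC-MS/MS with equalised channel sums quantified that protein. Values are log-two fold changes in thermal stability relative to solvent controls, taken from duplicates.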

Tubastatin A = compound: CN1CCc2c(c3ccccc3n2Cc2ccc(C(=O)NO)cc2)C1 [Tubastatin A]
Outline: as §1

[1] = compound: CNC(=O)C1=CC=CC=C1NC2=NC(=NC=C2Cl)NC3=C(C=C(C=C3)N4CCOCC4)OC
Outline: as §1

defactinib = compound: CNC(=O)c1ccc(Nc2ncc(C(F)(F)F)c(NCc3nccnc3N(C)S(C)(=O)=O)n2)cc1 [defactinib]
Outline: as §1

[2] = compound: CNc1nc(-c2ccc3c(N)n[nH]c3c2)cc(N2C[C@@H](C(=O)NC3CCCCC3)CC[C@H]2C)n1
Outline: as §1

encorafenib = compound: COC(=O)N[C@@H](C)CNc1nccc(-c2cn(C(C)C)nc2-c2cc(Cl)cc(NS(C)(=O)=O)c2F)n1 [encorafenib]
Outline: as §1

[3] = compound: COC(=O)[C@H](CCSC)NC(=O)C1=C(C=C(C=C1)NC[C@H](CS)N)C2=CC=CC=C2
Outline: as §1

alisertib = compound: COc1cc(Nc2ncc3c(n2)-c2ccc(Cl)cc2C(c2c(F)cccc2OC)=NC3)ccc1C(=O)O [alisertib]
Outline: as §1

[4] = compound: COc1cc2nc(-c3cc(F)ccc3O)nc(N[C@@H]3CNC[C@H]3C(C)(C)O)c2cc1OC
Outline: as §1

gefitinib = compound: COc1cc2ncnc(Nc3ccc(F)c(Cl)c3)c2cc1OCCCN1CCOCC1 [gefitinib]
Outline: as §1

lapatinib = compound: CS(=O)(=O)CCNCc1ccc(-c2ccc3ncnc(Nc4ccc(OCc5cccc(F)c5)c(Cl)c4)c3c2)o1 [lapatinib]
Outline: as §1

pictilisib = compound: CS(=O)(=O)N1CCN(Cc2cc3nc(-c4cccc5[nH]ncc45)nc(N4CCOCC4)c3s2)CC1 [pictilisib]
Outline: as §1

crizotinib = compound: C[C@@H](Oc1cc(-c2cnn(C3CCNCC3)c2)cnc1N)c1c(Cl)ccc(F)c1Cl [crizotinib]
Outline: as §1

[5] = compound: C[C@H](C1=CC=C(C=C1)C(=O)NC2=C3C=CNC3=NC=C2)N
Outline: as §1

duvelisib = compound: C[C@H](Nc1ncnc2nc[nH]c12)c1cc2cccc(Cl)c2c(=O)n1-c1ccccc1 [duvelisib]
Outline: as §1

gandotinib = compound: Cc1cc(Nc2cc(CN3CCOCC3)c3nc(C)c(Cc4ccc(Cl)cc4F)n3n2)n[nH]1 [gandotinib]
Outline: as §1

tozasertib = compound: Cc1cc(Nc2cc(N3CCN(C)CC3)nc(Sc3ccc(NC(=O)C4CC4)cc3)n2)n[nH]1 [tozasertib]
Outline: as §1

doramapimod = compound: Cc1ccc(-n2nc(C(C)(C)C)cc2NC(=O)Nc2ccc(OCCN3CCOCC3)c3ccccc23)cc1 [doramapimod]
Outline: as §1

bafetinib = compound: Cc1ccc(NC(=O)c2ccc(CN3CC[C@H](N(C)C)C3)c(C(F)(F)F)c2)cc1Nc1nccc(-c2cncnc2)n1 [bafetinib]
Outline: as §1

[6] = compound: Cc1cccc(CC(=O)N2CCc3c2ccc(-c2cn(C)c4ncnc(N)c24)c3F)n1
Outline: as §1

Measured: log2 fold change

FBXO30 (UniProt Q8TB52)
inactive: alvocidib 0.066 | Tubastatin A -0.106 | [1] 0.03 | defactinib 0.042 | [2] -0.091 | encorafenib 0.036 | [3] 0.1 | alisertib -0.014 | [4] -0.006 | gefitinib 0.029 | lapatinib -0.015 | pictilisib -0.03 | crizotinib -0.013 | [5] 0.187 | duvelisib 0.024 | gandotinib -0.072 | tozasertib -0.021 | doramapimod 0.045 | bafetinib 0.032 | [6] -0.117

EMC7 (UniProt Q9NPA0)
Sequence of UniProt Q9NPA0 (Q9NPA0 whole entry, looked up): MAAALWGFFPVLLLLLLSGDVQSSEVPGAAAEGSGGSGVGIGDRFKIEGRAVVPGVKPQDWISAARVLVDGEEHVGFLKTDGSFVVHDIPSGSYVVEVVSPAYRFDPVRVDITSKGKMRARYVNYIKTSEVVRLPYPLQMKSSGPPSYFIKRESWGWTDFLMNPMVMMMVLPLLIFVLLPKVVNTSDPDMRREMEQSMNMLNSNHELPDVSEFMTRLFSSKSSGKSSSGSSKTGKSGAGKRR
inactive: alvocidib -0.146 | Tubastatin A 0.039 | [1] -0.037 | defactinib 0.02 | [2] -0.008 | encorafenib 0.026 | [3] -0.058 | alisertib 0.001 | [4] 0.017 | gefitinib -0.043 | lapatinib -0.03 | pictilisib 0.024 | crizotinib 0.012 | duvelisib -0.041 | gandotinib 0.077 | tozasertib 0.02 | doramapimod 0.011 | bafetinib -0.031 | [6] 0.174
active: [5] -0.353

ELF2 (UniProt Q15723)
active: lapatinib 0.256
inactive: alvocidib 0.023 | Tubastatin A 0.016 | [1] 0.024 | defactinib -0.013 | [2] -0.062 | encorafenib 0.028 | [3] 0.038 | alisertib -0.101 | [4] -0.06 | gefitinib 0.047 | pictilisib 0.039 | crizotinib -0.085 | [5] 0.033 | duvelisib 0.072 | gandotinib -0.046 | tozasertib -0.033 | doramapimod -0.042 | bafetinib -0.119 | [6] -0.075

EAPP (UniProt Q56P03)
Sequence of UniProt Q56P03 (Q56P03 whole entry, looked up): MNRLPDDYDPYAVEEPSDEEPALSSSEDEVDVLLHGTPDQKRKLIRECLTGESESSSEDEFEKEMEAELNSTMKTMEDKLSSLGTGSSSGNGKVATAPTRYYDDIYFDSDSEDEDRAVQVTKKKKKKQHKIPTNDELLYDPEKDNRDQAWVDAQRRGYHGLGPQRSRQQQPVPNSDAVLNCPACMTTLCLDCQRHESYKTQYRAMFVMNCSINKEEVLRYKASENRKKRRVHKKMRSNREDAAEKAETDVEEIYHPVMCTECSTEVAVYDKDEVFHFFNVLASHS
inactive: alvocidib 0.048 | Tubastatin A -0.025 | [1] 0.078 | defactinib -0.017 | [2] 0.107 | encorafenib -0.014 | [3] -0.053 | alisertib -0.042 | [4] 0.017 | gefitinib -0.03 | lapatinib -0.033 | pictilisib 0.058 | crizotinib 0 | [5] 0.03 | duvelisib 0.03 | gandotinib -0.157 | tozasertib -0.09 | doramapimod -0.058 | bafetinib 0.109 | [6] 0.128

FASTKD2 (UniProt Q9NYY8)
inactive: alvocidib 0.014 | Tubastatin A -0.065 | [1] 0.016 | defactinib 0.056 | [2] 0.036 | encorafenib -0.016 | [3] -0.004 | alisertib 0.021 | [4] -0.033 | gefitinib 0.021 | lapatinib -0.028 | pictilisib -0.001 | crizotinib -0.032 | [5] -0.067 | duvelisib 0.026 | gandotinib -0.049 | tozasertib -0.013 | doramapimod 0.028 | bafetinib -0.028 | [6] 0.05

EDC3 (UniProt Q96F86)
inactive: alvocidib -0.045 | Tubastatin A -0.1 | [1] 0.003 | defactinib 0.009 | [2] 0.038 | encorafenib 0.019 | [3] -0.071 | alisertib 0.025 | [4] -0.02 | gefitinib -0.042 | lapatinib -0.007 | pictilisib -0.034 | crizotinib -0.012 | [5] -0.021 | duvelisib 0.014 | gandotinib 0.032 | tozasertib -0.007 | doramapimod 0.024 | bafetinib -0.008 | [6] -0.003

FKBP8 isoform 2 (UniProt Q14318)
Sequence of UniProt Q14318 (Q14318 whole entry, looked up): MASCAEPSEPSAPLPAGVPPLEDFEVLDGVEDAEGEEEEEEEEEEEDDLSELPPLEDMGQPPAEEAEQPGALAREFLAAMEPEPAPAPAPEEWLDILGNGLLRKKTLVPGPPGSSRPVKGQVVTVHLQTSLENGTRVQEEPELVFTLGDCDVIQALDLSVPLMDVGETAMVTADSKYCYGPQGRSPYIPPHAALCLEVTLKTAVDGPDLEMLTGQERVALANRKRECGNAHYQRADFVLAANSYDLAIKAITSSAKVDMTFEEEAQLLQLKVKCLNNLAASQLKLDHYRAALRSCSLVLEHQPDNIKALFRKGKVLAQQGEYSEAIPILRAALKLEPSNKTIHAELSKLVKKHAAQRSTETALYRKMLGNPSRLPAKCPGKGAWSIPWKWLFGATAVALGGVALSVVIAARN
inactive: alvocidib 0.004 | Tubastatin A -0.123 | [1] 0.02 | defactinib 0.024 | [2] -0.018 | encorafenib 0.009 | [3] 0.112 | alisertib 0.027 | [4] 0.001 | gefitinib 0.01 | lapatinib -0.041 | pictilisib -0.036 | crizotinib -0.12 | [5] -0.035 | duvelisib 0.044 | gandotinib -0.021 | tozasertib -0.024 | doramapimod 0.064 | bafetinib -0.07 | [6] 0.013

FOXJ3 (UniProt Q9UPW0)
inactive: alvocidib -0.009 | Tubastatin A -0.03 | [1] -0.031 | defactinib 0.014 | [2] 0.033 | encorafenib 0.055 | [3] -0.137 | alisertib -0.028 | [4] 0 | gefitinib 0.054 | lapatinib 0.039 | pictilisib -0.049 | crizotinib -0.053 | [5] 0.101 | duvelisib 0.035 | gandotinib -0.042 | tozasertib 0.021 | doramapimod 0 | bafetinib -0.139 | [6] -0.003

EP400 isoform 5 (UniProt Q96L91)
Sequence of UniProt Q96L91 (Q96L91 whole entry, looked up): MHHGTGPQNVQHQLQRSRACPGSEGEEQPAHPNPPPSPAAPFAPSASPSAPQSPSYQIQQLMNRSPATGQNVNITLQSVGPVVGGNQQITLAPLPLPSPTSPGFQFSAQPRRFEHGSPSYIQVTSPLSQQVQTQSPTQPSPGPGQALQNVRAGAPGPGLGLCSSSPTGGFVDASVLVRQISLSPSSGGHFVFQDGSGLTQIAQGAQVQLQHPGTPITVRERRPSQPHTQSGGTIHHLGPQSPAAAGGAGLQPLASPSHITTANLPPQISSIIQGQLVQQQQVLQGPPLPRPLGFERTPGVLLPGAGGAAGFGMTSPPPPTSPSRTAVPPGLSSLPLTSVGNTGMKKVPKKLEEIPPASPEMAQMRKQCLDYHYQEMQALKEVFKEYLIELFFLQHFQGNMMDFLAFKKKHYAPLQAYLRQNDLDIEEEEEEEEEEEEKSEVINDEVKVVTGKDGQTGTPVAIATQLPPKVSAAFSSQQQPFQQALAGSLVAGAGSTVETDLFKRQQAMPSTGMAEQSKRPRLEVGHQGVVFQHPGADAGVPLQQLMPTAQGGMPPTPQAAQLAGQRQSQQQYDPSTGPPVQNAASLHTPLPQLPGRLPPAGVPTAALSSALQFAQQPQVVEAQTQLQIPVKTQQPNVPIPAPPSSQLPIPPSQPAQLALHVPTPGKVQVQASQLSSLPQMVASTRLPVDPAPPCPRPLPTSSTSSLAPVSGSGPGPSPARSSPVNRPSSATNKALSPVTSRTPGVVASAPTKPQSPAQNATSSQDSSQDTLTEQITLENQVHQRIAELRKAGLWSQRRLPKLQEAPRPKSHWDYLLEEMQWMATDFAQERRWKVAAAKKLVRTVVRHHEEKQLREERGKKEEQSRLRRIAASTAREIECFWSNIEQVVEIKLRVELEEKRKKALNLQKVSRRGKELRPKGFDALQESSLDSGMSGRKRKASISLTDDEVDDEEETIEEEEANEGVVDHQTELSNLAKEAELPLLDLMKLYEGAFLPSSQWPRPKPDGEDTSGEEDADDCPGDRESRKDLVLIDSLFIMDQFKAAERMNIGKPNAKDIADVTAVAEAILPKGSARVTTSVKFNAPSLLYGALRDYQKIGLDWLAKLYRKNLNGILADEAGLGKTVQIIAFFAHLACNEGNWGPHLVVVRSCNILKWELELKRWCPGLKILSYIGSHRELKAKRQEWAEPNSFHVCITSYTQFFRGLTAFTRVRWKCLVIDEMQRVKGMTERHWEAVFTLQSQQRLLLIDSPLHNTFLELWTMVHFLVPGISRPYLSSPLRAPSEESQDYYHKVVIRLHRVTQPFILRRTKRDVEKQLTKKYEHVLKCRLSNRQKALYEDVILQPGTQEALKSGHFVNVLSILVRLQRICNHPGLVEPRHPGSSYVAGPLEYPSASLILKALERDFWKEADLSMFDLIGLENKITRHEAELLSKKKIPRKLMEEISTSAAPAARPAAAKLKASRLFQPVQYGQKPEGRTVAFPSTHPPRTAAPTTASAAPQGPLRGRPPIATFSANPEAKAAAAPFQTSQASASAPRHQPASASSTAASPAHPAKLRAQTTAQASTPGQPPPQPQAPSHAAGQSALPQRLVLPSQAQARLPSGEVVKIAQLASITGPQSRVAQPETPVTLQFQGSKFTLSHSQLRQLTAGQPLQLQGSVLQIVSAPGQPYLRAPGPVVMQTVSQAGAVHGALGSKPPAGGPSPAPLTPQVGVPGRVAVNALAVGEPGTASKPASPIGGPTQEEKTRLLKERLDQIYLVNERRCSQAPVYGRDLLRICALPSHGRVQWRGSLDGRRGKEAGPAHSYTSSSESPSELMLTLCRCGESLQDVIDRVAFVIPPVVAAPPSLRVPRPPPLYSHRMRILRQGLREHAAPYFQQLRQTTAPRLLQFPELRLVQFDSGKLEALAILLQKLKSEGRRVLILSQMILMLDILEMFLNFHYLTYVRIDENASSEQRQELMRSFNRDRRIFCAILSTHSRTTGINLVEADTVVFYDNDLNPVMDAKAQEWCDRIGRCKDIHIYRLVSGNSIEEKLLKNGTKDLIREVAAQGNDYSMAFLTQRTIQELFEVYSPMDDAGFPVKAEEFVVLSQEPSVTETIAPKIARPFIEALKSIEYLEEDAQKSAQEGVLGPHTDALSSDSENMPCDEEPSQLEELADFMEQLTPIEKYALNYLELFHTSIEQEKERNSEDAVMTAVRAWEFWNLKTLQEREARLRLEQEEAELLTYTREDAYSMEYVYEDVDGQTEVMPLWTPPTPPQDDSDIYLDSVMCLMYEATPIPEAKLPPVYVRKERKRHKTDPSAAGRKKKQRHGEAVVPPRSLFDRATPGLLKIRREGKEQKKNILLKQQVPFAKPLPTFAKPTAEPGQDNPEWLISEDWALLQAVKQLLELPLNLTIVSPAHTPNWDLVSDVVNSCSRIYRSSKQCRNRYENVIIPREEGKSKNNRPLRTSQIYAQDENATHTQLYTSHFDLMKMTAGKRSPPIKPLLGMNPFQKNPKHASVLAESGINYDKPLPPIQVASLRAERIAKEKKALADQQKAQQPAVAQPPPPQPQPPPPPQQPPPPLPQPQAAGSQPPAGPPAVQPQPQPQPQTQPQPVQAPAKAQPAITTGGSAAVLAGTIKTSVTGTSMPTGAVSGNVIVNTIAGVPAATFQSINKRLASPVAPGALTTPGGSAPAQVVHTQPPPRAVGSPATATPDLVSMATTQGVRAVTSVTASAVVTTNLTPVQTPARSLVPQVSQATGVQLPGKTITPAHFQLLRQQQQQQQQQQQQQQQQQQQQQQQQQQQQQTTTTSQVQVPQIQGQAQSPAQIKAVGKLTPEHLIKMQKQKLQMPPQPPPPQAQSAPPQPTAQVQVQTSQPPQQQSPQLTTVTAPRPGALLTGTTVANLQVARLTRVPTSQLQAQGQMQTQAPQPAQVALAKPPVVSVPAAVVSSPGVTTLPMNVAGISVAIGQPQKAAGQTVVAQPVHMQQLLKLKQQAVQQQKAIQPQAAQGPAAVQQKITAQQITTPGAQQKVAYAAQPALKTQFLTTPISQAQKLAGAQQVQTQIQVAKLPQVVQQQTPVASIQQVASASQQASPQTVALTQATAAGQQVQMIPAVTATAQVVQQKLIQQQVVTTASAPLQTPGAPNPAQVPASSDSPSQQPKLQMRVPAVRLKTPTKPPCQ
inactive: alvocidib 0.015 | Tubastatin A -0.022 | [1] 0.037 | defactinib 0.01 | [2] 0.035 | encorafenib -0.028 | [3] 0.068 | alisertib 0.004 | [4] 0.023 | gefitinib -0.055 | lapatinib 0.052 | pictilisib -0.068 | crizotinib -0.04 | [5] -0.018 | duvelisib -0.036 | gandotinib -0.012 | tozasertib -0.041 | doramapimod 0.02 | bafetinib -0.053 | [6] -0.011

ELAVL1 isoform 2 (UniProt Q15717)
inactive: alvocidib 0.013 | Tubastatin A -0.187 | [1] 0.05 | defactinib -0.005 | [2] -0.011 | encorafenib 0.018 | [3] 0.166 | alisertib 0.019 | [4] -0.002 | gefitinib 0.048 | lapatinib 0.031 | pictilisib -0.002 | crizotinib -0.037 | [5] 0.055 | duvelisib 0.001 | gandotinib -0.067 | tozasertib -0.047 | doramapimod 0.007 | bafetinib -0.004 | [6] -0.026

GEMIN2 (UniProt O14893)
Sequence of UniProt O14893 (O14893 whole entry, looked up): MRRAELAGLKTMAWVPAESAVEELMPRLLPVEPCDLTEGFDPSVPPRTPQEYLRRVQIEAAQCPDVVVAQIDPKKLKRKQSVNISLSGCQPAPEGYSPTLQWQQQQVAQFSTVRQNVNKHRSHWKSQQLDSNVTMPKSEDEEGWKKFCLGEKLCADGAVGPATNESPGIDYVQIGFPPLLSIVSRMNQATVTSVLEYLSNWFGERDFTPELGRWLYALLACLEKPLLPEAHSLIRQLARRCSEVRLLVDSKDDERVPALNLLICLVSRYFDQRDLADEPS
inactive: alvocidib 0.034 | Tubastatin A -0.053 | [1] 0.001 | defactinib -0.006 | [2] 0.013 | encorafenib 0.095 | [3] -0.009 | alisertib -0.017 | [4] 0.009 | gefitinib -0.1 | lapatinib -0.025 | pictilisib -0.029 | crizotinib 0.059 | [5] -0.12 | duvelisib 0.075 | gandotinib 0 | tozasertib -0.021 | doramapimod -0.092 | bafetinib -0.053 | [6] 0.139

DYRK1A (UniProt Q13627)
inactive: alvocidib 0.106 | Tubastatin A -0.088 | [1] 0.113 | defactinib 0.016 | [2] -0.034 | encorafenib 0.024 | [3] 0.002 | alisertib -0.008 | [4] 0.017 | gefitinib 0.007 | lapatinib -0.024 | pictilisib -0.003 | crizotinib 0.018 | [5] 0.055 | duvelisib -0.021 | gandotinib -0.012 | tozasertib 0.03 | doramapimod -0.06 | bafetinib -0.028 | [6] -0.021

FARSB (UniProt Q9NSD9)
Sequence of UniProt Q9NSD9 (Q9NSD9 whole entry, looked up): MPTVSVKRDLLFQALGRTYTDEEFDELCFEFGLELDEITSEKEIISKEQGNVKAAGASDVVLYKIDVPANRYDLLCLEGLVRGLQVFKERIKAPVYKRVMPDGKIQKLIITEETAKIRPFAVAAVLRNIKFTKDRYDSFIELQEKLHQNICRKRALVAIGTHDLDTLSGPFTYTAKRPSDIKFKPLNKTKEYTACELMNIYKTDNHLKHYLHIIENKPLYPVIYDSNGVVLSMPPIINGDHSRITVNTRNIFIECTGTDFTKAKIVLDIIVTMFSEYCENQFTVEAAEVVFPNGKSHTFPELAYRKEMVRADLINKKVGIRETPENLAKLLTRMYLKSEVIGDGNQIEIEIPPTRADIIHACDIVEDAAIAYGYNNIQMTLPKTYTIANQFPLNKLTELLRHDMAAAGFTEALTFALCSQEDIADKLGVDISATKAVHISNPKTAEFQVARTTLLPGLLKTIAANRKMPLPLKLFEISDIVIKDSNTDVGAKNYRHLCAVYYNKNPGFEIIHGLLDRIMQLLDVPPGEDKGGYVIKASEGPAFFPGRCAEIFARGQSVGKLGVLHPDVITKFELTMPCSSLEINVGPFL
inactive: alvocidib 0.003 | Tubastatin A -0.056 | [1] -0.012 | defactinib -0.014 | [2] -0.012 | encorafenib -0.029 | [3] 0.067 | alisertib 0.002 | [4] 0.005 | gefitinib -0.013 | lapatinib 0.003 | pictilisib -0.014 | crizotinib -0.033 | [5] 0.007 | duvelisib 0.021 | gandotinib -0.053 | tozasertib -0.014 | doramapimod 0.033 | bafetinib -0.005 | [6] -0.001

FDX2 (UniProt Q6P4F2)
inactive: alvocidib -0.016 | Tubastatin A 0.093 | [1] -0.001 | defactinib -0.017 | [2] -0.478 | encorafenib -0.33 | [3] -0.313 | alisertib 0.07 | [4] -0.021 | gefitinib -0.041 | lapatinib 0.047 | pictilisib -0.169 | crizotinib 0.057 | [5] -0.142 | duvelisib 0.188 | gandotinib 0.014 | tozasertib -0.15 | doramapimod 0.014 | bafetinib 0 | [6] 0.112

FTSJ1 (UniProt Q9UET6)
inactive: alvocidib 0.003 | Tubastatin A -0.038 | [1] 0.049 | defactinib -0.021 | [2] -0.016 | encorafenib -0.025 | [3] 0.089 | alisertib 0.004 | [4] 0.005 | gefitinib -0.001 | lapatinib 0.01 | pictilisib -0.002 | crizotinib -0.051 | [5] 0.051 | duvelisib -0.009 | gandotinib -0.088 | tozasertib -0.064 | doramapimod 0.03 | bafetinib 0.041 | [6] -0.052

EIF2B4 isoform 2 (UniProt Q9UI10)
inactive: alvocidib -0.015 | Tubastatin A -0.025 | [1] 0.013 | defactinib 0.035 | [2] 0.02 | encorafenib 0.018 | [3] 0.162 | alisertib -0.014 | [4] 0.016 | gefitinib 0 | lapatinib -0.041 | pictilisib 0.007 | crizotinib -0.037 | [5] -0.021 | duvelisib -0.013 | gandotinib -0.048 | tozasertib -0.01 | doramapimod -0.012 | bafetinib -0.058 | [6] 0.044
